Assay results taken from PubChem BioAssay (Tox21).
Results filed as inconclusive are left out. Activity calls are given as the source filed them. The call rests on the fitted dose curve; in most records, active means well fitted curve in the direction sought with a large enough effect in the repeat runs; inconclusive means weak or mixed curves; inactive means no such curve, though single readings can be large; an effect the other way counts as inactive or inconclusive.

How the values were obtained:
[1] = qHTS RealTime-Glo MT Cell Viability Assay in HepG2 cells - 40 hour (AID 1224870); further: nearly all actives have a fitted effect of over 50% in size
Method in brief: (§1)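 HepG2 cells mixed with RealTime-Glo MT reagents (NanoLuc plus cell-permeant prosubstrate) were seeded at 600 cells/well, incubated 5 h at 37 C/5% CO2, then pinned with compounds in DMSO; nonlytic luminescence tracked viability during 40 h treatment.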

[2] = A CellTox Green Cytotoxicity Assay to monitor cytotoxicity in HEK293 cells - 40 hour (AID 1224871); further: nearly all actives have a fitted effect of over 45% in size
Method in brief: (§2)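 Fluorescence from a DNA-binding dye excluded by viable cells was measured repeatedly in the same HEK293 wells (600 cells/well) during continuous compound exposure at 37 C. Each assay gives one read point: 0, 8, 16, 24, 32 or 40 h.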

[3] = qHTS RealTime-Glo MT Cell Viability Assay in HEK293 cells - 16 hour (AID 1224872); further: top concentration of the series differs between compounds; nearly all actives have a fitted effect of over 50% in size
Method in brief: (§3)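 Reads taken at 0, 8, 16, 24, 32 and 40 h from the same wells. HEK293 cells (600/well) carried RealTime-Glo reagents from seeding, with compound added after a 5 h settle at 37 C.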

[4] = qHTS RealTime-Glo MT Cell Viability Assay in HepG2 cells - 8 hour (AID 1224873); further: nearly all actives have a fitted effect of over 55% in size
Method in brief: as §1

[5] = qHTS RealTime-Glo MT Cell Viability Assay in HEK293 cells - 40 hour (AID 1224874); conditions: RealTime-Glo luminescence; max response: hits give low values; further: nearly all actives have a fitted effect of over 50% in size
Method in brief: (§4)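 Luminescence, which tracks viable cell number through reduction of the prosubstrate to a NanoLuc substrate, was read over continuous 37 C culture. Cells (600/well) were premixed with reagent and rested 5 h before 23 nL of compound in DMSO was pinned.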

[6] = A CellTox Green Cytotoxicity Assay to monitor cytotoxicity in HEK293 cells - 24 hour (AID 1224875); further: series mostly up to about 77 µM; nearly all actives have a fitted effect of over 45% in size
Method in brief: as §2

[7] = A CellTox Green Cytotoxicity Assay to monitor cytotoxicity in HepG2 cells - 16 hour (AID 1224876); further: nearly all actives have a fitted effect of over 45% in size
Method in brief: (§5)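 Real-time cytotoxicity: fluorescence of a cell-impermeant cyanine dye binding DNA of dead HepG2 cells, measured repeatedly (0–40 h) during compound exposure at 37 C. Cells seeded 600/well with reagent, dosed after 5 h.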

[8] = qHTS RealTime-Glo MT Cell Viability Assay in HepG2 cells - 32 hour (AID 1224877); further: nearly all actives have a fitted effect of over 55% in size
Method in brief: (§6)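 HepG2 suspension premixed with RealTime-Glo reagents is plated at 600 cells per well and left 5 h at 37 C/5% CO2. Compounds in DMSO then go in, and bioluminescence reflecting viable cell number is recorded over 40 h.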

[9] = A CellTox Green Cytotoxicity Assay to monitor cytotoxicity in HepG2 cells - 24 hour (AID 1224878); further: nearly all actives have a fitted effect of over 45% in size
Method in brief: as §5

[10] = A CellTox Green Cytotoxicity Assay to monitor cytotoxicity in HepG2 cells - 40 hour (AID 1224879); further: nearly all actives have a fitted effect of over 40% in size
Method in brief: as §5

[11] = qHTS RealTime-Glo MT Cell Viability Assay in HEK293 cells - 0 hour (AID 1224880)
Method in brief: as §4

[12] = A CellTox Green Cytotoxicity Assay to monitor cytotoxicity in HEK293 cells - 32 hour (AID 1224881); further: nearly all actives have a fitted effect of over 40% in size
Method in brief: as §2

[13] = A CellTox Green Cytotoxicity Assay to monitor cytotoxicity in HepG2 cells - 0 hour (AID 1224882); further: nearly all actives have a fitted effect of over 35% in size
Method in brief: as §5

[14] = A CellTox Green Cytotoxicity Assay to monitor cytotoxicity in HepG2 cells - 32 hour (AID 1224883); further: nearly all actives have a fitted effect of over 50% in size
Method in brief: as §5

[15] = A CellTox Green Cytotoxicity Assay to monitor cytotoxicity in HEK293 cells - 8 hour (AID 1224884); further: nearly all actives have a fitted effect of over 35% in size
Method in brief: as §2

[16] = qHTS RealTime-Glo MT Cell Viability Assay in HEK293 cells - 24 hour (AID 1224886)
Method in brief: as §3

[17] = qHTS RealTime-Glo MT Cell Viability Assay in HEK293 cells - 8 hour (AID 1224887)
Method in brief: as §4

[18] = A CellTox Green Cytotoxicity Assay to monitor cytotoxicity in HEK293 cells - 16 hour (AID 1224888); further: nearly all actives have a fitted effect of over 35% in size
Method in brief: as §2

[19] = qHTS RealTime-Glo MT Cell Viability Assay in HepG2 cells - 0 hour (AID 1224889); further: nearly all actives have a fitted effect of over 50% in size
Method in brief: as §6

[20] = qHTS RealTime-Glo MT Cell Viability Assay in HepG2 cells - 16 hour (AID 1224885); further: nearly all actives have a fitted effect of over 50% in size
Method in brief: as §6
On the % scale 0 is the no-effect control and ±100 the full control effect.

BrCc1ccc(Br)cc1
inactive: Potency [1] | Potency [2] | Potency [3] | outcome [4] | max response [5] 4.4% | Potency [6] | Potency [7] | Potency [8] | Potency [9] | Potency [10] | outcome [11] | Potency [12] | outcome [13] | Potency [14] | Potency [15] | Potency [16] | Potency [17] | Potency [18] | outcome [19]

CC(Cl)(Cl)Cl
inactive: Potency [1] | Potency [2] | Potency [3] | outcome [4] | max response [5] -1.28% | Potency [6] | Potency [7] | Potency [8] | Potency [9] | Potency [10] | outcome [11] | Potency [12] | outcome [13] | Potency [14] | Potency [15] | Potency [20] | Potency [17] | Potency [18] | outcome [19]

C[N+]1(C)CCCCC1
inactive: Potency [1] | Potency [2] | Potency [3] | outcome [4] | max response [5] 19.2% | Potency [6] | Potency [7] | Potency [8] | Potency [9] | Potency [10] | outcome [11] | Potency [12] | outcome [13] | Potency [14] | Potency [15] | Potency [20] | Potency [16] | Potency [17] | Potency [18] | outcome [19]

CCOC(=O)C(SP(=S)(OC)OC)c1ccccc1 (configuration not stated)
inactive: Potency [1] | Potency [2] | Potency [3] | outcome [4] | max response [5] -6.34% | Potency [6] | Potency [7] | Potency [8] | Potency [9] | Potency [10] | outcome [11] | Potency [12] | outcome [13] | Potency [14] | Potency [15] | Potency [20] | Potency [16] | Potency [17] | Potency [18]

NCC1(CC(=O)O)CCCCC1
inactive: Potency [1] | Potency [2] | Potency [3] | outcome [4] | max response [5] 1.23% | Potency [6] | Potency [7] | Potency [8] | Potency [9] | Potency [10] | outcome [11] | Potency [12] | outcome [13] | Potency [14] | Potency [15] | Potency [20] | Potency [16] | Potency [17] | Potency [18] | outcome [19]

[O-][Br+2]([O-])O
inactive: Potency [1] | Potency [2] | Potency [3] | outcome [4] | max response [5] 3% | Potency [6] | Potency [7] | Potency [8] | Potency [9] | Potency [10] | outcome [11] | Potency [12] | outcome [13] | Potency [14] | Potency [15] | Potency [20] | Potency [16] | Potency [17] | Potency [18] | outcome [19]

O=S1(=O)OCCO1
inactive: Potency [1] | Potency [2] | Potency [3] | outcome [4] | max response [5] 4.27% | Potency [6] | Potency [7] | Potency [8] | Potency [9] | Potency [10] | outcome [11] | Potency [12] | outcome [13] | Potency [14] | Potency [15] | Potency [20] | Potency [16] | Potency [17] | Potency [18] | outcome [19]

CCOC(=O)CCl
inactive: Potency [1] | Potency [2] | Potency [3] | outcome [4] | max response [5] 14.4% | Potency [6] | Potency [7] | Potency [8] | Potency [9] | Potency [10] | outcome [11] | Potency [12] | outcome [13] | Potency [14] | Potency [15] | Potency [20] | Potency [16] | Potency [17] | Potency [18] | outcome [19]

CCN1CCCC1CNC(=O)C(O)(c1ccccc1)c1ccccc1 (configuration not stated)
inactive: Potency [1] | Potency [2] | Potency [3] | outcome [4] | max response [5] -2.61% | Potency [6] | Potency [7] | Potency [8] | Potency [9] | Potency [10] | outcome [11] | Potency [12] | outcome [13] | Potency [14] | Potency [15] | Potency [20] | Potency [16] | Potency [17] | Potency [18] | outcome [19]

COC[C@@H](NC(C)=O)C(=O)NCc1ccccc1
inactive: Potency [1] | Potency [2] | Potency [3] | outcome [4] | max response [5] 5.22% | Potency [6] | Potency [7] | Potency [8] | Potency [9] | Potency [10] | outcome [11] | Potency [12] | outcome [13] | Potency [14] | Potency [15] | Potency [20] | Potency [16] | Potency [17] | Potency [18] | outcome [19]

CCOC(=O)CC(SP(=S)(OC)OC)C(=O)OCC (configuration not stated)
inactive: Potency [1] | Potency [2] | Potency [3] | outcome [4] | max response [5] 11.4% | Potency [6] | Potency [7] | Potency [8] | Potency [9] | Potency [10] | outcome [11] | Potency [12] | outcome [13] | Potency [14] | Potency [15] | Potency [20] | Potency [16] | Potency [17] | Potency [18] | outcome [19]

Cn1c(CCCC(=O)O)nc2cc(N(CCCl)CCCl)ccc21
inactive: Potency [1] | Potency [2] | Potency [3] | outcome [4] | max response [5] 1.4% | Potency [6] | Potency [7] | Potency [8] | Potency [9] | Potency [10] | outcome [11] | Potency [12] | outcome [13] | Potency [14] | Potency [15] | Potency [20] | Potency [16] | Potency [17] | Potency [18] | outcome [19]

O=[N+]([O-])c1cccc(CCl)c1
inactive: Potency [1] | Potency [2] | Potency [3] | outcome [4] | max response [5] 6.77% | Potency [6] | Potency [7] | Potency [8] | Potency [9] | Potency [10] | outcome [11] | Potency [12] | outcome [13] | Potency [14] | Potency [15] | Potency [20] | Potency [16] | Potency [17] | Potency [18] | outcome [19]
